Shown are actives, neighbours in structure and some others; about 21% of the full set was active somewhere.
Pf growth 96h – inhibits malaria parasite growth, 96 h; AID 504834; P. falciparum luciferase reporter growth, 96 h; hit rate 6.9% among 320,000; Potency, µM (titrated, usually from 28.7 µM), actives largely listed as inhibitors
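Erythrocytes infected with luciferase-expressing P. falciparum were dispensed at 2% hematocrit and 0.05% parasitemia (final), then incubated with compounds 96 hours at 37 C in 5% CO2. Luminescence after detection reagent addition reported growth.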
NS1 inh – blocks influenza NS1 protein function | Potency, µM (series often up to 46.1 µM) | hit rate 0.4% among 270,000; calls by dose curve; further: actives are rising curves; nearly all actives have a fitted effect of over 50% in size
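Growth recovery, yeast-based: influenza A NS1 expressed in S. cerevisiae causes slow growth, and suppressors are detected by OD600. The parent strain without NS1 is used as positive control.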
SARS PLpro yeast – inhibitors of SARS-CoV papain-like protease in yeast | S. cerevisiae expressing SARS-CoV PLpro, growth rescue | Potency, µM (top dose mostly 32.9 µM), hits mostly activators | hit rate 0.19% among 330,000 | AID 485353; calls by dose curve; further: nearly all actives have a fitted effect of over 55% in size
Pf growth 48h – P. falciparum growth inhibition at 48 hours (one generation); P. falciparum luciferase growth in erythrocytes, 48 h; Potency, µM (series often up to 28.7 µM), usual class: inhibitors; hit rate 5.9% among 310,000
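First compound was added to culture medium, then infected red cells at 0.1% parasitemia and 2% hematocrit (final). After incubation at 37 C under 5% CO2, luciferase detection reagent was dispensed and light output recorded.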
CHX counter – affects cycloheximide protein synthesis inhibition readout, counter-screen; AID 2314; max response, %; hit rate 12% among 300,000; cell reporter, cycloheximide protein synthesis inhibition counterscreen; in the data active means max response mostly above about 13%, no sharp cut-off; inactive means mostly below about 14%; further: read at 38.3 µM for the half of the compounds with a filed dose
Shiga toxin inh – inhibitors of Shiga toxin in Vero cells | inhibition, % at 38.7 µM | Vero cells, Shiga toxin protein synthesis inhibition reporter | hit rate 9.2% among 290,000; in the data active means inhibition mostly above about 28%, no sharp cut-off; inactive means mostly below about 43%
Each line names hits and unclear results; the compound was inactive in the other large screens. Unless noted, the call rests on the fitted dose curve; in most records, active means well fitted inhibition curve with a large enough effect; inconclusive means small, poorly fitted or top-dose-only effect, or another doubt; inactive means no such curve, though single readings can be large or run the other way.

Cc1cc(C)n2nc(Nc3ccccc3)cc2n1	Pf growth 96h inconclusive, NS1 inh inconclusive, CHX counter 28, Shiga toxin inh 88
c1ccc(-c2csc(Cc3nnc4n3CCCCC4)n2)cc1	none
O=C(COc1ccc(-c2ccccc2)cc1)N/N=C/c1cc(O)ccc1Br	Pf growth 96h 8.28µM
COc1cccc(CNC(=O)CCC2CCCN(C(=O)c3ccc(OC)o3)C2)c1 (stereo unspecified)	CHX counter 22, Shiga toxin inh 60
Cc1onc(-c2ccccc2)c1C(=O)NCCN1CCOCC1	none (no result: SARS PLpro yeast)
O=C1COc2ccccc2N1Cc1c(F)cccc1Cl	none
CC(=O)OC1C(OC(C)=O)N(C(C)=O)C(=O)N1C(C)=O (stereo unspecified)	Pf growth 96h 9.28µM
CCCCc1ccc(NC(=O)CN(C)CC(=O)Nc2ccccc2Cl)cc1	Pf growth 96h inconclusive, Pf growth 48h inconclusive
CCOc1ccc(NC(=S)NC(=O)/C=C/c2ccco2)cc1	Pf growth 96h 12µM, CHX counter 13 (no result: Shiga toxin inh)
O=C(NCc1cccc(C(F)(F)F)c1)C1CCC(=O)N(C2CCCCCC2)C1 (stereo unspecified)	none
O=C(COC(=O)Cn1nnc2ccccc21)NC1CCCC1	none
Cc1cc(C(=O)NCC2CCCCC2)ccc1[N+](=O)[O-]	CHX counter 24, Shiga toxin inh 84
CS(=O)(=O)NNC(=O)c1cc2cc3ccccc3nc2s1	Pf growth 96h 4.7µM, Shiga toxin inh 53 (no result: NS1 inh)
COc1ccc(N2CCN(c3oc(COc4ccc(Cl)cc4Cl)nc3C#N)CC2)cc1	NS1 inh inconclusive
Cc1cc(C(F)(F)F)nn1CC(=O)NCc1cccs1	none
CCn1c(SCC(=O)Nc2cccc(C)c2)nc2c(c1=O)SC(C)C2 (stereo unspecified)	Pf growth 96h 13µM, Pf growth 48h inconclusive
CC(C)(C)C(=O)c1sc(Nc2ccccc2)nc1N	Pf growth 48h inconclusive, CHX counter 59, Shiga toxin inh 68
[O-][N+]1=C(c2cccs2)CN(O)C1	Pf growth 96h 1.65µM
Cc1[nH]nc(SCC(=O)Nc2ccc(C#N)cc2)c1[N+](=O)[O-]	Pf growth 96h inconclusive
O=C(Cc1cccc2ccccc12)Nc1ccc(N2CCOCC2)cc1	none
Cc1cc(Br)ccc1NC(=O)CN(C)C(=O)c1cc(S(=O)(=O)N(C)C)ccc1N1CCCC1	none
C#CCOCCOCCOCCNc1nc(N2CCN(C(=O)[C@H]([C@@H](C)CC)n3cc(CCCN=C(N)N)nn3)CC2)nc(N2CCN(C(=O)[C@H]([C@@H](C)CC)n3cc(CCCN=C(N)N)nn3)CC2)n1	Pf growth 96h 0.93µM, Pf growth 48h inconclusive
CNCCCOc1cccc(OC(C)C)c1	CHX counter 19, Shiga toxin inh 141 (no result: Pf growth 96h)
CCCCn1c(C2CCCCC2)nc2cc3[nH]c(=O)c(C(C)C)nc3cc21	Pf growth 96h 9.3µM
O=C(NCc1ccco1)/C(=C/c1cccnc1)NC(=O)c1ccco1	none
CS(=O)(=O)Nc1ccc(C(=O)Nc2cccc([N+](=O)[O-])c2)cc1	none (no result: NS1 inh)
CCCc1nn(C)c(C(=O)Nc2cccc(CC)c2)c1Cl	CHX counter 18, Shiga toxin inh active
O=c1oc(-c2ccccc2F)nc2scc(-c3ccccc3)c12	Pf growth 96h inconclusive, CHX counter 21, Shiga toxin inh 32
CC1CCc2c(sc(NC(=O)C3c4ccccc4Oc4ccccc43)c2C(N)=O)C1 (stereo unspecified)	Pf growth 96h 6.6µM, Pf growth 48h inconclusive
Cc1ccc(Cn2c(=O)c3c(nc4n3CCN4Cc3ccco3)n(C)c2=O)cc1	NS1 inh inconclusive, Pf growth 48h 13µM
Cc1ccc(S(=O)(=O)N(C)C)cc1NC(=O)c1cncc(Br)c1	Pf growth 96h 13µM, Pf growth 48h 13µM
CCN(CC)CCN1CCn2c3c(c4cc(C)ccc42)CCCC31 (stereo unspecified)	Pf growth 96h 9.28µM, Pf growth 48h 3.7µM
O=C(OCc1ccc(Cl)c(Cl)c1)c1ccc[nH]1	CHX counter 22.5, Shiga toxin inh 110.8
O=c1cc2c(nn1Cc1c(Cl)cccc1Cl)-c1ccccc1CC2	Pf growth 96h 5.2µM (no result: Pf growth 48h)
Cc1ccc2oc(=O)c3cc(C(=O)NCCCN4CC(C)CC(C)C4)sc3c2c1 (stereo unspecified)	Pf growth 48h 2.1µM
CC[C@@]1(C(=O)OC)N[C@H](CN(C)C(=O)COc2ccccc2)[C@@H]2C(=O)N(Cc3ccccc3)C(=O)[C@@H]21	none (no result: Pf growth 96h, NS1 inh, Pf growth 48h, CHX counter, Shiga toxin inh)
O=S(=O)(NC(=NC1CCCCC1)c1ccccc1)c1ccc(F)cc1	Pf growth 96h 9.3µM, Pf growth 48h inconclusive
O=C1c2cc(Br)ccc2OC2C=CC=CC12 (stereo unspecified)	none (no result: Pf growth 96h, NS1 inh, Pf growth 48h, CHX counter, Shiga toxin inh)
Cc1ccc(NC(=O)CCc2c(C)nn(-c3ccc(N4CCCCC4)nn3)c2C)cc1C	CHX counter 43, Shiga toxin inh 70
CC(C)COc1ccc(/C(O)=C2/C(=O)C(=O)N(CCN(C)C)C2c2ccncc2)cc1 (stereo unspecified)	none
CCOC(=O)c1sc(Nc2ccccc2)nc1C	CHX counter 51.8, Shiga toxin inh 55.8 (no result: Pf growth 48h)
CS(=O)(=O)Nc1ccc(C(=O)NCCSC2CCCCC2)cc1	none (no result: Pf growth 48h)
CC(CCc1ccccc1)NC(C)C(O)c1ccc(O)cc1 (stereo unspecified)	Pf growth 96h 1.9µM, Pf growth 48h inconclusive
O=C1CC(c2ccccc2)Sc2nc3ccccc3n21 (stereo unspecified)	CHX counter 41, Shiga toxin inh 99 (no result: NS1 inh)
N#Cc1c(N)nc2c3c(sc(=N)c2c1N)NC(=O)CC3c1c(F)cccc1Cl (stereo unspecified)	Pf growth 96h 8.3µM, Pf growth 48h inconclusive
C=CCn1c(P(=O)(O)c2ccccc2)nc2ccccc21	Pf growth 96h inconclusive
COc1cccc(NC(=S)NCc2ccc(F)cc2)c1	Pf growth 96h inconclusive, Pf growth 48h inconclusive, CHX counter 14
COc1cccc(C(=O)Nc2cccc(-c3nnc(-c4ccccc4)o3)c2)c1	none (no result: Pf growth 96h, SARS PLpro yeast, Pf growth 48h, CHX counter, Shiga toxin inh)
Cc1nnc(SCC(=O)Nc2ccc(N3CCN(S(C)(=O)=O)CC3)cc2)o1	none
COc1ccc(CCN2CCC(Nc3nc4ccccc4n3Cc3ccc(F)cc3)CC2)cc1	Pf growth 96h 0.74µM, Pf growth 48h 0.52µM
C=C(C)[C@]12C[C@@H](C)[C@@]34OC(Cc5ccccc5)(O[C@@H]1[C@@H]3C=C(COC(=O)Cc1cc(I)c(O)c(OC)c1)C[C@]1(O)C(=O)C(C)=C[C@@H]41)O2	none (no result: Pf growth 96h, NS1 inh, SARS PLpro yeast, Pf growth 48h)
